Test results as given in PubChem BioAssay (NCATS).
Results filed as inconclusive are left out. Where a call stands in place of a potency, no number is given. The source made the active and inactive calls. The call rests on the fitted dose curve; in most records, active means well fitted cell-killing curve with a large enough effect; inconclusive means small, poorly fitted or top-dose-only effect, or effect the other way; inactive means no such curve, though single readings can be large or run the other way.

Experiment: Quantitative High-Throughput drug screen in 47 multiple myeloma cell lines against the NCATS MIPE library collection: KMS11_JCRBsus cell viability assay (AID 1919873); further: nearly all actives have a fitted effect of over 50% in size
Conditions: KMS11 myeloma viability, CellTiter-Glo ATP luminescence, 48 h; series mostly up to 45.8 µM
Procedure, shortened: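 Viability after 48 h drug exposure was measured as ATP-dependent luminescence. Cells, 500 per well, sat at 37 °C under 5% CO2; DMSO wells set 100%, media-only wells 0%.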
Potency means the concentration at half of the fitted maximal effect.

Row | SMILES | Potency
1 | CCC(CC)[C@H](NC(C)=O)[C@@H]1[C@H](O)[C@@H](C(=O)O)C[C@@H]1N=C(N)N | inactive
2 | O=c1[nH]cnc2c1ncn2[C@H]1CC[C@@H](CO)O1 | inactive
3 | CC1(C)CCC(CN2CCN(c3ccc(C(=O)NS(=O)(=O)c4ccc(NCC5CCOCC5)c([N+](=O)[O-])c4)c(Oc4cnc5[nH]ccc5c4)c3)CC2)=C(c2ccc(Cl)cc2)C1 | inactive
4 | Nc1ncnc2c1ncn2[C@@H]1O[C@@H](CO)[C@H](O)[C@H]1O | inactive
5 | O=C(Nc1ccccc1-c1cn2c(CN3CCNCC3)csc2n1)c1cnc2ccccc2n1 | 8.33 µM (active)
6 | CC1(C)CCC2=C(O1)c1ccccc1C(=O)C2=O | 26.4 µM (active)
